# Pf Dd2 growth – blocks growth of Plasmodium falciparum Dd2 parasites; hit rate 2.3% among 94,000; P. falciparum Dd2 growth, SYBR Green, 72 h; stronger effect = lower value; activity change, % at 10 µM; in the data active = activity change below about -80%; inconclusive = no clear call, values can overlap the other calls
# T cruzi growth-1 – inhibitors of T. cruzi proliferation; T. cruzi beta-gal in NIH3T3, GalScreen luminescence, 90 h; inhibition, % at 8.34 µM; hit rate 5.9% among 77,000; AID 624255;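 active = mean inhibition above about 93%, with at least 55% of replicates each passing it, limit read from the data, passing the limit was not always enough; inconclusive = only one of those two conditions holds; inactive = neither condition holds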
# C diff HTS – inhibitors of Clostridium difficile growth | hit rate 0.25% among 86,000 | AID 1259249 | Clostridium difficile clinical isolate growth, OD600, 24 h; stronger effect = lower value | growth activity, negative = inhibition, % at 16 µg/mL (by protocol);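 active = mean growth activity at or below -80% and every replicate also at or below -80%; inconclusive = mean at or below -80% but some replicate above -80%; inactive = mean growth activity above -80%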;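 note: 0% = DMSO wells and -100% = levofloxacin 16 µg/mL wells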
# T cruzi growth-2 – blocks T. cruzi growth in NIH3T3 host cells | shares compounds with T cruzi growth-1 | T. cruzi beta-gal in NIH3T3, GalScreen luminescence, 90 h | inhibition, % at 8.35 µM | hit rate 72% among 5,600;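 active = mean replicate inhibition above about 95% and at least 55% of replicates individually reaching it, limit read from the data; inconclusive = only one of the two criteria is met; inactive = neither criterion is met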
# T cruzi growth-3 – blocks T. cruzi growth in NIH3T3 host cells | shares compounds with T cruzi growth-1 | T. cruzi beta-gal in NIH3T3, GalScreen luminescence, 90 h | inhibition, % at 2.09 µM | hit rate 21% among 5,600;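 active = mean inhibition above about 95%, with at least 55% of replicates also reaching it, limit read from the data; inconclusive = meets just one of the two conditions; inactive = meets neither condition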;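 note: plate controls were neutral control median for no effect and positive control median for full effect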
# NIH3T3 tox – cytotoxicity in mouse NIH/3T3 fibroblasts | shares compounds with T cruzi growth-1 | NIH/3T3 viability, CellTiter-Glo ATP luminescence, 90 h | cytotoxicity (signal decrease), % at 8.35 µM | hit rate 14% among 5,600 | AID 651742;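 active = mean signal decrease across replicates above about 35% based on untreated-well scatter, with enough replicates individually passing, limit read from the data; inconclusive = no rule stated though some were filed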;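 note: 0% = median of neutral control wells and 100% = median of positive control wells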
# 3T3 cytotox 2 – kills mouse NIH/3T3 fibroblasts. inhibition, % at 24.9 µM. NIH/3T3 viability, CellTiter-Glo ATP luminescence, 90 h. shares compounds with T cruzi growth-1. hit rate 56% among 5,600;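 active = mean loss of cell viability signal at or above a set limit, and enough replicates individually reaching it; inconclusive = meets only the mean limit or only the replicate share; inactive = meets neither condition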;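 note: 0% = median of neutral control wells and 100% = median of positive control wells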
# * hit, by the source's call; ? = inconclusive; . = not tested or not shown. This is a sample that favours compounds with a hit; in the whole collection about 6.8% have one here.
SMILES,Pf Dd2 growth,T cruzi growth-1,C diff HTS,T cruzi growth-2,T cruzi growth-3,NIH3T3 tox,3T3 cytotox 2
CN(C)C(=O)C[C@H]1CC[C@H]2[C@H](COc3ccc(NC(=O)C4CCCC4)cc3C(=O)N2C)O1,6.8,.,3.9,.,.,.,.
Cc1ccc(S(=O)(=O)N(C)C[C@H]2OCCCC[C@H](C)Oc3ccc(NC(=O)C4CCCCC4)cc3C(=O)N([C@H](C)CO)C[C@@H]2C)cc1,-45.1,45.0,.,.,.,.,.
O=C(N[C@H]1CC[C@@H](CCNC(=O)C2CCC2)O[C@H]1CO)c1ccncc1,-3.5,.,2.8,.,.,.,.
O=C(C[C@@H]1C[C@@H]2c3cc(NS(=O)(=O)c4ccc(F)cc4)ccc3O[C@@H]2[C@@H](CO)O1)N1CCCCC1,-30.3,.,-7.5,.,.,.,.
C[C@H](CO)N1C[C@H](C)[C@@H](CN(C)Cc2ccc(Cl)c(Cl)c2)OCCCC[C@H](C)Oc2ccc(NS(=O)(=O)c3cccs3)cc2C1=O,-19.6,?,-5.4,85.0,107.2*,11.1,104.0*
C/C=C/c1cnc2c(c1)C(=O)N([C@H](C)CO)C[C@@H](C)[C@@H](CN(C)Cc1cncnc1)O2,31.4,.,1.1,.,.,.,.
COc1ccc2c3c([nH]c2c1)[C@H](CO)N(Cc1ccccc1F)CC31CN(C(=O)C2CCOCC2)C1,-55.7,.,0.4,.,.,.,.
COc1cccc(C(=O)N2C[C@H]3[C@@H](c4ccccc42)[C@@H](CO)N3C(=O)c2ccccc2)c1,7.5,11.9,-8.9,.,.,.,.
C[C@@H]1CN([C@@H](C)CO)S(=O)(=O)c2ccc(-c3ccccc3)cc2O[C@H]1CN(C)Cc1ccncc1,-28.8,?,.,.,.,.,.
C[C@@H]1CN([C@@H](C)CO)C(=O)c2cc(NC(=O)c3ccccc3)ccc2O[C@@H](C)CCCCO[C@@H]1CN(C)C(=O)Cc1ccccc1,-72.2,17.2,-2.6,.,.,.,.
COCC#Cc1ccc([C@H]2[C@@H](CO)N3CCCCN(Cc4cccnc4)C[C@@H]23)cc1,-7.8,101.5*,0.7,88.0,80.6,-17.1,3.7
C[C@@H]1CN([C@@H](C)CO)C(=O)c2cc(NC(=O)c3ccccc3)ccc2O[C@@H](C)CCCCO[C@H]1CN(C)Cc1ccccc1,-84.8*,101.6*,3.3,97.8*,66.6,-1.1,61.5*
CC1C=NC(S(=O)(=O)N2CC[C@@H]3[C@H]2c2cc(-c4cccc(F)c4)ccc2N(C)[C@H]3CO)=N1 (stereo partly drawn),-36.6,?,-6.2,104.5*,77.3,5.2,2.8
O=C(Nc1ccc(C(F)(F)F)cc1)N1[C@@H]2CNC[C@H]1C2c1ccc(-c2cccnc2)cc1 (stereo partly drawn),10.3,.,-3.4,.,.,.,.
O=C(c1cccc(F)c1)N1CCCCN2[C@H](CO)[C@H](c3ccc(-c4ccc(F)cc4)cc3)[C@@H]2C1,10.8,110.6*,38.3,110.4*,95.5*,23.2,64.8*
C[C@H]1CN([C@@H](C)CO)C(=O)c2cc(NS(=O)(=O)c3cn(C)cn3)ccc2O[C@H]1CN(C)C(=O)NC1CCCCC1,26.9,78.3,.,.,.,.,.
Cc1ccccc1-c1ccc([C@@H]2[C@H]3CN(C(=O)Nc4cccc(F)c4)CCCCN3[C@H]2CO)cc1,-5.5,89.6,19.5,.,.,.,.
C[C@@H]1CN([C@H](C)CO)C(=O)c2cccc(NS(=O)(=O)c3ccccc3)c2O[C@@H]1CN(C)S(=O)(=O)c1ccccc1,-6.3,10.6,-7.9,.,.,.,.
C[C@H]1CCCCO[C@@H](CN(C)S(=O)(=O)c2ccc(F)cc2)[C@@H](C)CN([C@@H](C)CO)C(=O)c2cc(N(C)C)ccc2O1,-1.0,80.6,-15.4,.,.,.,.
N#C[C@H]1[C@H](c2ccc(-c3ccccc3F)cc2)[C@H](CO)N1C(=O)Cc1ccccc1,-5.1,64.8,13.8,.,.,.,.
C[C@@H]1CN([C@@H](C)CO)C(=O)Cc2cc(NC(=O)Cc3ccccc3)ccc2O[C@@H]1CN(C)C,0.5,.,-0.4,.,.,.,.
COc1ccccc1C#Cc1ccc2c(c1)O[C@@H](CN(C)Cc1ccncc1)[C@H](C)CN([C@@H](C)CO)S2(=O)=O,?,120.5*,3.3,99.7*,93.7,73.3*,81.2*
C[C@@H]1CN([C@@H](C)CO)S(=O)(=O)c2ccc(C#CC(C)(C)O)cc2O[C@H]1CN(C)Cc1ccncc1,-38.7,99.9*,-2.8,100.0*,75.7,11.8,55.9*
C[C@@H]1CN([C@H](C)CO)C(=O)c2cc(NC(=O)C3CCCCC3)ccc2O[C@@H]1CN(C)C(=O)Nc1ccc(C(F)(F)F)cc1,-21.5,-26.6,-7.0,.,.,.,.
Cn1cnc(S(=O)(=O)N2CC[C@@H]3[C@@H](CO)Nc4ccc(-c5cccc(F)c5)cc4[C@@H]32)c1,14.7,102.7*,-9.8,103.1*,79.0,9.8,11.5
SMILES,Pf Dd2 growth,T cruzi growth-1,C diff HTS,T cruzi growth-2,T cruzi growth-3,NIH3T3 tox,3T3 cytotox 2
COc1ccccc1S(=O)(=O)N1CC[C@@H]2[C@@H](CO)N(C)c3ccc(-c4ccccc4)cc3[C@@H]21,-23.2,77.5,-3.3,.,.,.,.
CC(C)(O)C#Cc1ccc([C@H]2[C@H](CO)N3CCCCN(C(=O)c4ccncc4)C[C@@H]23)cc1,39.7,31.2,-1.9,.,.,.,.
C[C@@H]1CN([C@@H](C)CO)C(=O)c2cc(NC(=O)NC3CCCCC3)ccc2O[C@@H](C)CCCCO[C@H]1CN(C)Cc1ccncc1,27.4,16.2,0.5,.,.,.,.
CCc1cnc(N2[C@H](C#N)[C@@H](c3ccc(C4=CCCC4)cc3)[C@@H]2CO)s1,-30.5,85.6,9.9,.,.,.,.
C[C@H](CO)N1C[C@H](C)[C@@H](CN(C)C(=O)Nc2ccc(C(F)(F)F)cc2)OCCCC[C@H](C)Oc2ccc(NC(=O)c3ccccc3)cc2C1=O,-50.8,101.1*,8.8,109.9*,113.3*,36.3*,52.4*
COc1cccc(CN2CCCCN3[C@@H](CO)[C@H](c4ccc(C#Cc5cccnc5)cc4)[C@@H]3C2)c1,-69.1,116.6*,21.8,109.4*,44.3,19.0,103.4*
O=S(=O)(c1ccccc1)N1CCCCN2[C@H](C1)[C@H](c1ccc(-c3ccccc3F)cc1)[C@@H]2CO,7.3,85.8,22.4,.,.,.,.
COc1ccc(S(=O)(=O)Nc2ccc3c(c2)CC(=O)N([C@@H](C)CO)C[C@@H](C)[C@H](CN(C)C(=O)Nc2ccccc2)O3)cc1,1.8,13.8,-6.5,.,.,.,.
C[C@@H]1CN([C@H](C)CO)C(=O)c2cccc(NC(=O)C3CC3)c2O[C@H]1CN(C)C(=O)Nc1ccc(C(F)(F)F)cc1,-5.6,65.6,-2.5,.,.,.,.
C[C@@H]1CCCCO[C@@H](CN(C)Cc2ccc(C(F)(F)F)cc2)[C@@H](C)CN([C@H](C)CO)C(=O)c2cc(NS(=O)(=O)c3cccs3)ccc2O1,-21.8,81.0,5.2,.,.,.,.
C[C@H](CO)N1C[C@H](C)[C@@H](CN(C)C(=O)CN(C)C)Oc2ncc(-c3ccccc3F)cc2C1=O,-4.3,-15.2,5.5,.,.,.,.
